Laboratory results from the supplement of paper PMC11577813, “Eurasian spruce bark beetle detects lanierone using a highly expressed specialist odorant receptor, present in several functional sensillum types” (BMC Biology, 2024).
± gives the standard deviation of the averaged measurements.

Columns and labels:
[1] = system: (+)-isopinocamphone A-neuron OSN class; assay: net action potential response of A-neuron (blank-subtracted) (spikes/s (Hz)); higher = stronger excitation; settings: 10 µg on filter paper; neuron: A neuron (large spike amplitude)
Summary of the method: (§1)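 A humidified, charcoal-filtered airstream of 1.8 L/min passed over one fixed antenna of a live lab-reared adult Ips typographus during single sensillum recording with tungsten electrodes. Stimuli were 0.5 s pulses at 0.3 L/min from a pipette holding filter paper with 10 μg of compound in paraffin oil. Firing of the large-amplitude A-neuron or small-amplitude B-neuron was taken as a spike rate after pre-stimulus subtraction in AutoSpike, conversion to spikes/s, blank subtraction and averaging across sensilla. The windows were 0.5 s long, with 1–4 sensilla.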

[2] = system: (+)-trans-4-thujanol A-neuron OSN class; assay: as above; settings: 10 µg on filter paper; neuron: A neuron (large spike amplitude)
Summary of the method: as §1

[3] = system: (5S,7S)-trans-conophthorin A-neuron OSN class; assay: as above; settings: 10 µg on filter paper; neuron: A neuron (large spike amplitude)
Summary of the method: as §1

[4] = system: ipsdienol A-neuron OSN class; assay: as above; settings: 10 µg on filter paper; neuron: A neuron (large spike amplitude)
Summary of the method: as §1

[5] = system: myrcene A-neuron OSN class; assay: as above; settings: 10 µg on filter paper; neuron: A neuron (large spike amplitude)
Summary of the method: as §1

[6] = system: p-cymene A-neuron OSN class; assay: as above; settings: 10 µg on filter paper; neuron: A neuron (large spike amplitude)
Summary of the method: as §1

[7] = system: lanierone-responsive B-neuron OSN class (ItypOR36); assay: net action potential response of lanierone B-neuron (blank-subtracted) (spikes/s (Hz)); higher = stronger excitation; settings: 10 µg on filter paper, neuron: B neuron (small spike amplitude)
Summary of the method: as §1

[8] = co-localized A-neuron class: (4S)-cis-verbenol
[9] = co-localized A-neuron class: (5S,7S)-trans-conophthorin
[10] = co-localized A-neuron class: (+)-isopinocamphone
[11] = co-localized A-neuron class: (+)-trans-4-thujanol
[12] = co-localized A-neuron class: ipsdienol
[13] = co-localized A-neuron class: myrcene
[14] = co-localized A-neuron class: p-cymene

Structure (SMILES) | net action potential response [1] | net action potential response [2] | net action potential response [3] | net action potential response [4] | net action potential response [5] | net action potential response [6] | net action potential response [7, 8] | net action potential response [7, 9] | net action potential response [7, 10] | net action potential response [7, 11] | net action potential response [7, 12] | net action potential response [7, 13] | net action potential response [7, 14]
CC1=C[C@@H](O)[C@H]2C[C@@H]1C2(C)C [(-)-trans-Verbenol] | 0.667 ± 10 | 5.5 ± 5.7 | 13 ± 20 | 0.667 ± 3.1 | 6 | 2 ± 2 | -1.33 ± 9 | -3.5 ± 6 | 1.33 ± 2.3 | -2 ± 2.8 | 2 ± 4 | -4 | -2 ± 9.2
CC(C)=CCC/C(C)=C/C=O [Citral (E/Z mix)] | 0.667 ± 5 | 0.5 ± 1.9 | 2 ± 7.2 |  | 2 | -2 ± 2 | -1.33 ± 4.6 | -3.33 ± 4.2 | 1.33 ± 4.2 | 2 ± 8.2 | -5.33 ± 7.6 | 0 | -0.667 ± 4.2
C=C1CCC2CC1C2(C)C (stereo not drawn) [(-)-β-Pinene] | 8 ± 7.2 | 1 ± 1.1 | 2 ± 6 |  | 18 | 0.667 ± 4.6 | -0.667 ± 7.6 | 3.33 ± 3.1 | -3.33 ± 4.6 | -3 ± 4.2 | 0 ± 6 | -8 | 0 ± 7.2
CC(=O)CC/C=C(\C)CCC=C(C)C [Geranylacetone] | 2 ± 2 | 1 ± 4.8 | 4.67 ± 7 |  | -2 | 3 ± 4.2 | -2 ± 2 | -2 ± 2 | -1.33 ± 4.2 | 0 ± 4.3 | -3.33 ± 5.8 | -2 | 0 ± 2.8
CCC1CCC2(CCCO2)O1 (racemic) [(±)-Chalcogran] | -3.33 ± 1.1 | 9 ± 10 | 175 ± 15 |  | 2 | 0.667 ± 3.1 | -1.33 ± 5.8 | -4 ± 5.3 | -1.33 ± 2.3 | -1.5 ± 3.4 | -0.667 ± 1.1 | -8 | -2.67 ± 2.3
COc1ccccc1 [Anisole] | 2 ± 5.3 | 1 ± 4.2 | 1.33 ± 4.2 |  | -2 | 10.7 ± 5.8 | -1.33 ± 8.3 | 0 ± 6 | -2.67 ± 2.3 | -2.5 ± 4.1 | 2.67 ± 4.6 | 2 | -3 ± 1.4
C=CC(C)(C)O [2-Methyl-3-buten-2-ol] | 0.667 ± 1.1 | 7 ± 11 | 3.33 ± 4.2 |  | -8 | 1 ± 1.4 | -4.67 ± 5 | -4.67 ± 7 | 2 ± 2 | -3.5 ± 7.2 | 3.33 ± 11 | 4 | -6 ± 2.8
C[C@@H]1C(=O)C[C@H]2C[C@@H]1C2(C)C [(+)-Isopinocamphone] | 172 ± 28 | -2 ± 5.9 | 1.33 ± 1.1 | 0 ± 5.3 | -4 | -3.33 ± 2.3 |  |  |  |  |  |  | 
CC/C=C\CCO | 10.7 ± 27 | 74.5 ± 42 | -2 ± 4 |  | 6 | 0 ± 4 |  |  |  |  |  |  | 
CCCCCC(O)CC (racemic) [(±)-3-Octanol] | 10 ± 10 | 57.5 ± 45 | 13 ± 10 |  | 6 | 3.33 ± 2.3 |  |  |  |  |  |  | 
C=C(C)[C@@H]1CC=C(C)CC1 [(-)-Limonene] | -0.667 ± 4.2 | 2 ± 1.6 | 0 ± 2 |  | 6 | 26.7 ± 13 |  |  |  |  |  |  | 
C=CC(=C)C[C@@H](O)CC(C)C (racemic) [(±)-Ipsenol] | -1.33 ± 5 | 2 ± 2.8 | -1.33 ± 6.1 | 19.3 ± 15 | -2 | -4 |  |  |  |  |  |  | 
CC1(C)C2CC=C(CO)C1C2 (racemic) [(±)-Myrtenol] | 1.33 ± 5 | 1.5 ± 2.5 | -1 ± 3.5 |  | 2 | 1.33 ± 3.1 | -0.667 ± 3.1 | 2.5 ± 6 | -1.33 ± 3.1 | 0 ± 2.3 | -2 ± 14 | -6 | 0 ± 2
CCc1ccc(O)c(OC)c1 [4-Ethylguaiacol] | -1.33 ± 2.3 | 1 ± 1.1 | 3.33 ± 4.2 |  | 4 | 0.667 ± 2.3 |  |  |  |  |  |  | 
C=Cc1ccccc1 [Styrene] | 5.33 ± 6.1 | 8.5 ± 18 | 6 ± 7.2 |  | -2 | 18.7 ± 15 |  |  |  |  |  |  | 
CCC/C=C/C=O [(E)-hex-2-enal] | -3.33 ± 2.3 | 1 ± 5.8 | 4.67 ± 4.2 |  | 2 | 3 ± 1.4 |  |  |  |  |  |  | 

Structure (SMILES) | net action potential response [1] | net action potential response [2] | net action potential response [3] | net action potential response [4] | net action potential response [5] | net action potential response [6] | net action potential response [7, 8] | net action potential response [7, 9] | net action potential response [7, 10] | net action potential response [7, 11] | net action potential response [7, 12] | net action potential response [7, 13] | net action potential response [7, 14]
C=C(C)C1CC=C(C)C(=O)C1 (racemic) [(±)-Carvone] | -1.33 ± 1.1 | 1 ± 2.6 | 1 ± 3.5 |  | 0 | 30 ± 22 | -1.33 ± 5 | 1.5 ± 2.5 | 2.67 ± 2.3 | 1 ± 2.6 | -4.67 ± 2.3 | 6 | 0 ± 5.3
CCC/C=C/CO | -1.33 ± 4.2 | 0 ± 1.6 | -0.667 ± 6.4 |  | -2 | 1.33 ± 1.1 |  |  |  |  |  |  | 
C=CC(O)CCCCC (racemic) [(±)-1-Octen-3-ol] | -4.67 ± 1.1 | 33 ± 24 | 1.5 ± 2.5 |  | 2 | 1.33 ± 1.1 | -6.67 ± 5 | -0.5 ± 2.5 | -2 ± 4 | 0 ± 1.6 | -3.33 ± 1.1 | 4 | 0.667 ± 3.1
CC/C=C/CCO | 8.67 ± 14 | 27.5 ± 23 | -2 ± 2 |  | -4 | 0.667 ± 3.1 |  |  |  |  |  |  | 
C=C1[C@@H]2CC[C@@H](C2)C1(C)C (racemic) [(±)-Camphene] | -2 ± 2 | 1.5 ± 1 | -2.67 ± 3.1 |  | 0 | -3 ± 1.4 |  |  |  |  |  |  | 
C=CC(=C)CCC=C(C)C [Myrcene] | -2 ± 2 | 0.5 ± 3 | 2 ± 10 |  | 128 | 3.33 ± 2.3 | 7.33 ± 7.6 | 0 ± 6 | 1.33 ± 9 | 2.5 ± 6.6 | 2.67 ± 4.2 | -6 | -2.67 ± 4.6
CC1=CC(C)(C)C=C(O)C1=O [Lanierone] | 46.7 ± 9.2 | -1.5 ± 1.9 | -1.5 ± 7 |  | 0 | 1.33 ± 1.1 |  |  |  |  |  |  | 
C=C1CCC2(C(C)C)CC12 (racemic) [(±)-Sabinene] | 0.667 ± 3.1 | 6.5 ± 5.5 | 0.667 ± 3.1 | 3.33 ± 2.3 | 34 | 1.33 ± 6.4 |  |  |  |  |  |  | 
COc1ccc(C)cc1OC [3,4-Dimethoxytoluene] | 0.667 ± 3.1 | 1.5 ± 3.8 | 2.67 ± 6.4 |  | 4 | 1.33 ± 1.1 | 5.33 ± 11 | 0 ± 7.2 | 1.33 ± 2.3 | -1.5 ± 3.4 | 2 ± 6 | 2 | -2 ± 6.9
CC1=CCC2CC1C2(C)C (stereo not drawn) [(+)-α-Pinene] | 3.33 ± 3.1 | 2.5 ± 3 | -1.5 ± 6.8 | 2.67 ± 1.1 | 4 | 2.67 ± 1.1 |  |  |  |  |  |  | 
Cc1ccc(C(C)C)cc1 [p-Cymene] | -0.667 ± 2.3 | 0.5 ± 5.3 | 3.5 ± 3.4 |  | 0 | 146 ± 65 |  |  |  |  |  |  | 
CC(C)CCO [3-Methyl-1-butanol] | 2 ± 2 | 11 ± 11 | 3.33 ± 3.1 |  | -2 | 7.33 ± 6.1 |  |  |  |  |  |  | 
CC1=CCC(C(C)C)=CC1 [γ-Terpinene] | -0.667 ± 3.1 | -1 ± 4.2 | 3 ± 4.8 |  | 6 | 117 ± 49 | -2 ± 5.3 | 0.5 ± 6 | -0.667 ± 6.1 | -0.5 ± 1.9 | 0 ± 6 | -6 | -4 ± 3.5
CCCCCCO [1-Hexanol] | 18.7 ± 22 | 7 ± 5 | 6 ± 18 |  | 4 | 5.33 ± 1.1 |  |  |  |  |  |  | 
CC(=O)c1ccccc1 [Acetophenone] | 2.67 ± 4.2 | 2 ± 2.8 | 2 ± 2 |  | -2 | 4.67 ± 7.6 | 0 ± 5.3 | -3.33 ± 4.2 | -0.667 ± 2.3 | 1.5 ± 1 | -4.67 ± 3.1 | 4 | 1.33 ± 10
CC1=CCC(=C(C)C)CC1 [Terpinolene] | 3.33 ± 5.8 | 0.5 ± 5.5 | 4 ± 6.9 |  | 2 | 20 ± 16 |  |  |  |  |  |  | 
